Laboratory results taken from PubChem BioAssay (Tox21).
Inconclusive results are not listed. The source made the active and inactive calls. Unless noted, calls come from the whole dose curve.

Assays:
[1] = Nuclear factor erythroid 2-related factor 2/antioxidant responsive element (Nrf2/ARE) small molecule agonists: qHTS cell viability counter screen in human keratinocytes (AID 1919968; active = well fitted curve in the direction sought with a large enough effect in the repeat runs; an effect the other way counts as inactive or inconclusive; note: nearly all actives have a fitted effect of over 55% in size)
Procedure, shortened: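 KeratinoSens HaCaT cells, 1,500/well, preincubated 5 h, then exposed to compounds in DMSO for 23 h at 37 C/5% CO2. Viability read as CellTiter-Fluor fluorescence after 1 h, in the same wells as the ARE-luciferase read.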

[2] = Nuclear factor erythroid 2-related factor 2/antioxidant responsive element (Nrf2/ARE) small molecule agonists: luciferase reporter gene qHTS assay in human keratinocytes (AID 1919969); note: nearly all actives have a fitted effect of over 35% in size
[3] = molecular target: Gonadotropin-releasing hormone receptor (Homo sapiens) (UniProt P30968); assay: Human gonadotropin-releasing hormone receptor (GnRHR) small molecule agonists, calcium flux assay in GnRHR-HEK293 cells (AID 1920063); note: nearly all actives have a fitted effect of over 35% in size
Procedure, shortened: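 HEK293 cells stably expressing human GnRHR were dye-loaded for 1 h at 37 C. Compound was added in agonist mode and fluorescence (Ex/Em 480/540) recorded kinetically for 3 min. Fifteen concentrations, triplicates.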

[4] = molecular target: KiSS-1 receptor (Homo sapiens) (UniProt Q969F8); assay: Human kisspeptin (KISS1R) small molecule agonists, calcium flux assay in KISS1R-HEK293 cells (AID 1920064; active = well fitted curve in the direction sought with a large enough effect in the repeat runs; an effect the other way counts as inactive or inconclusive)
Procedure, shortened: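 HEK293 cells stably expressing human KISS1R were loaded with calcium dye for 1 h at 37 C, then given compound; fluorescence (Ex/Em 480/540) was read kinetically for 3 min. Fifteen concentrations, triplicate.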

[5] = G protein-coupled receptor (GPCR) small molecule agonists, calcium flux assay: HEK293 wild type cell line counter screen (AID 1920065)
Procedure, shortened: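 Wild-type HEK293 cells plated 18 h, loaded with calcium dye 1 h at 37 C, then compounds added in agonist mode (ATP as positive control). Kinetic fluorescence Ex/Em 480/540 recorded 3 min at 1 sec intervals; 15 concentrations, triplicate.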

[6] = p53 small molecule agonists, cell-based qHTS assay with human liver microsomes (AID 1963577);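 note: p53 response element beta-lactamase reporter cells with liver microsomes plus NADPH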
Procedure, shortened: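 Steps: plate p53RE-bla cells, incubate 5 h at 37 C; add compound in DMSO; add microsomes (0.5 mg/mL final) and NADPH (0.5 mg/mL final); incubate 16 h at 37 C; add LiveBLAzer, 2 h RT; read fluorescence.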

[7] = p53 small molecule agonists, cell-based qHTS assay with rat liver microsomes (AID 1963578)
Procedure, shortened: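 Metabolic activation is supplied by rat liver microsomes with NADPH (each 0.5 mg/mL final). p53RE-bla cells incubate with compound 16 h at 37 C; reporter activity is measured by LiveBLAzer fluorescence.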

[8] = p53 small molecule agonists, cell-based qHTS assay with human liver microsomes: qHTS cell viability counter screen (AID 1963579); note: nearly all actives have a fitted effect of over 45% in size
Procedure, shortened: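 After the 460/530 nm beta-lactamase read, CellTiter-Glo was added to the same wells and luminescence measured after 30 min at room temperature, giving viability of p53RE-bla cells treated 16 h with compounds plus microsomes and NADPH.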

[9] = p53 small molecule agonists, cell-based qHTS assay with rat liver microsomes: qHTS cell viability counter screen (AID 1963580); note: nearly all actives have a fitted effect of over 45% in size
Procedure, shortened: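 p53RE-bla HCT-116 cells (4,000/well) rested 5 h at 37 C, then given Tox21 compounds in DMSO with rat liver microsomes (0.5 mg/mL final) plus NADPH (0.5 mg/mL final) for 16 h at 37 C. Viability read by CellTiter-Glo luminescence after 30 min at room temperature.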

[10] = p53 small molecule agonists, cell-based qHTS assay: qHTS cell viability counter screen (AID 1963581); note: nearly all actives have a fitted effect of over 45% in size
Procedure, shortened: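 p53RE-bla HCT-116 cells, compounds added 5 h after plating and incubated 16 h at 37 C. Cytotoxicity measured in the same wells as intracellular ATP by CellTiter-Glo luminescence after 30 min at room temperature.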

[11] = p53 small molecule agonists, cell-based qHTS assay (AID 1963582; active = well fitted activation curve with a large enough effect in the signal ratio in the repeat runs, not every such curve was filed as active; the % refers to the signal ratio)
Procedure, shortened: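 p53RE-bla reporter cells, compounds added in DMSO after 5 h plating, incubated 16 h at 37 C. Beta-lactamase read via 2 h room-temperature LiveBLAzer B/G FRET substrate, fluorescence intensity.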

[12] = molecular target: 5-hydroxytryptamine receptor 2A (Homo sapiens) (UniProt P28223); assay: 5-hydroxytryptamine receptor 2A (HTR2A) small molecule antagonists, cell-based qHTS assay (AID 1963586); note: nearly all actives have a fitted effect of over 45% in size
Procedure, shortened: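 Antagonist-mode intracellular calcium assay: DOI (4 nM) added after 5 min compound pre-incubation at room temperature to dye-loaded HTR2A-CHO cells. Fluorescence followed for 3 min, sampled every second.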

[13] = molecular target: 5-hydroxytryptamine receptor 2A (Homo sapiens) (UniProt P28223); assay: 5-hydroxytryptamine receptor 2A (HTR2A) small molecule agonists, cell-based qHTS assay (AID 1963587); note: nearly all actives have a fitted effect of over 30% in size
Procedure, shortened: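 HTR2A-CHO cells, plated 18 h at 37 C/5% CO2, dye-loaded 1 h at 37 C; compounds in DMSO added by pin tool (agonist mode). Intracellular calcium flux read as kinetic fluorescence on FDSS over 2 min at 1 s intervals.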

[14] = molecular target: Muscarinic acetylcholine receptor M1 (Homo sapiens) (UniProt P11229); assay: Cholinergic receptor muscarinic 1 (CHRM1) small molecule antagonists, cell-based qHTS assay (AID 1963588); note: nearly all actives have a fitted effect of over 40% in size
Procedure, shortened: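 CHRM1-CHO calcium-flux assay, antagonist mode. Cells were seeded 18 h, dye-loaded 1 h at 37 C and given compound for 5 min at RT, then acetylcholine was added at 50nM. FDSS fluorescence was read 3 min; 15 concentrations, three runs.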

[15] = molecular target: Muscarinic acetylcholine receptor M1 (Homo sapiens) (UniProt P11229); assay: Cholinergic receptor muscarinic 1 (CHRM1) small molecule agonists, cell-based qHTS assay (AID 1963589); note: nearly all actives have a fitted effect of over 35% in size
Procedure, shortened: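 CHO cells stably expressing human CHRM1 were loaded with calcium dye for 1 h at 37 C, then compound was added in agonist mode. Intracellular calcium fluorescence was followed kinetically at 1 s intervals. Fifteen concentrations were tested in three independent runs.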

[16] = cAMP Responsive Elements (CRE) small molecule agonists, cell-based qHTS assay (AID 1963590)
Procedure, shortened: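 CRE-bla HEK 293T cells, 2,000/well in DMEM with 10% dialyzed FBS and 25 mM HEPES, pre-incubated 18 h at 37 C, then exposed to compound 3 h at 37 C. Beta-lactamase reporter read with LiveBLAzer B/G FRET substrate after 2 h at room temperature.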

[17] = cAMP Responsive Elements (CRE) small molecule antagonists, cell-based qHTS assay (AID 1963591; active = well fitted inhibition curve with a large enough effect in the signal ratio in the repeat runs, not every such curve was filed as active; the % refers to the signal ratio)
Procedure, shortened: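 CRE-bla HEK293T cells plated 18 h, then given compound plus NKH477 at 0.25 uM final for 3 h at 37C. Beta-lactamase reporter read with LiveBLAzer B/G FRET substrate after 2 h at room temperature.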

[18] = molecular target: Beta-2 adrenergic receptor (Homo sapiens) (UniProt P07550); assay: Adrenergic beta2 receptor (ADRB2) small molecule antagonists, cell-based qHTS assay (AID 1963592); note: series mostly up to about 92 µM; nearly all actives have a fitted effect of over 50% in size
Procedure, shortened: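 Cells (CHO, stable ADRB2 overexpression) incubated 18-20hr at 37C; compounds added from DMSO; agonist mix (1nM isoproterenol, 100uM IBMX, 25uM Ro-20-1724) added; 0.5hr RT; d2-cAMP and anti-cAMP-cryptate added; 1hr RT; 665/615 nm read.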

[19] = molecular target: D(2) dopamine receptor (Homo sapiens) (UniProt P14416); assay: Dopamine D2 receptor (DRD2) small molecule agonists, cell-based qHTS assay (AID 1963594); note: nearly all actives have a fitted effect of over 35% in size
Procedure, shortened: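 HEK293 cells stably expressing DRD2 were cultured 24 h at 37 C, then given Ro20-1724 (0.1 mM final) and compounds for 10 min at room temperature. NKH477 (200nM) was then added for 30 min. cAMP was read by HTRF.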

[20] = molecular target: D(2) dopamine receptor (Homo sapiens) (UniProt P14416); assay: Dopamine D2 receptor (DRD2) small molecule antagonists, cell-based qHTS assay (AID 1963595; active = well fitted inhibition curve with a large enough effect in the signal ratio in the repeat runs, with a control signal flat; the % refers to the signal ratio)
Procedure, shortened: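 Human DRD2 antagonist qHTS measuring cAMP by HTRF. The cells are exposed to compound for 10 min, then to NKH477 (200 nM) and quinpirole (12 nM) for 30 min at RT, with Ro20-1724 (0.1 mM) present throughout.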

Measured: Potency

Sequence of Beta-2 adrenergic receptor (Homo sapiens) (P07550 whole entry, looked up): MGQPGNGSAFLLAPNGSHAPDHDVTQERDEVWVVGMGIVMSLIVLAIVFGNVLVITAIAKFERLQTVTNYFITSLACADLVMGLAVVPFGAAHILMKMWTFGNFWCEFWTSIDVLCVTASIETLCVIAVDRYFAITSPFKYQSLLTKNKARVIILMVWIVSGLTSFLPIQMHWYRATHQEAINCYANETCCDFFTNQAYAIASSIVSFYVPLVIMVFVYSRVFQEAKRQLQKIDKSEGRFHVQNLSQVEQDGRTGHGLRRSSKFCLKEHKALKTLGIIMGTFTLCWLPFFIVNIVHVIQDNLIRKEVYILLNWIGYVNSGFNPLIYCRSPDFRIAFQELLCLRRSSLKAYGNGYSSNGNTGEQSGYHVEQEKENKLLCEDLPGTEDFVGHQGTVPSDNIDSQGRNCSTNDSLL
Sequence of 5-hydroxytryptamine receptor 2A (Homo sapiens) (P28223 whole entry, looked up): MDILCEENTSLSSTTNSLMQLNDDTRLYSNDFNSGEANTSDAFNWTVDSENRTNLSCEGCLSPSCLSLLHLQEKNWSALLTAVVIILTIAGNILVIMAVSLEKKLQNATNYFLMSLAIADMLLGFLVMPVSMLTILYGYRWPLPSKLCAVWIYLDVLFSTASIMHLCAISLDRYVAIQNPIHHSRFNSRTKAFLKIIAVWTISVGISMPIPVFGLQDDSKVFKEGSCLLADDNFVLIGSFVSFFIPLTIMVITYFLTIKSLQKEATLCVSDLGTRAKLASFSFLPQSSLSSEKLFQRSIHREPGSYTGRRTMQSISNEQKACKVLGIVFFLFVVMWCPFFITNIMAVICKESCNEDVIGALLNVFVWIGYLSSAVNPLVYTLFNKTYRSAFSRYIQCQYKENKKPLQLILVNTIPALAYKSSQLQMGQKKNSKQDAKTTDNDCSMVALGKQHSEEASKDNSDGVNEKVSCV
Sequence of KiSS-1 receptor (Homo sapiens) (Q969F8 whole entry, looked up): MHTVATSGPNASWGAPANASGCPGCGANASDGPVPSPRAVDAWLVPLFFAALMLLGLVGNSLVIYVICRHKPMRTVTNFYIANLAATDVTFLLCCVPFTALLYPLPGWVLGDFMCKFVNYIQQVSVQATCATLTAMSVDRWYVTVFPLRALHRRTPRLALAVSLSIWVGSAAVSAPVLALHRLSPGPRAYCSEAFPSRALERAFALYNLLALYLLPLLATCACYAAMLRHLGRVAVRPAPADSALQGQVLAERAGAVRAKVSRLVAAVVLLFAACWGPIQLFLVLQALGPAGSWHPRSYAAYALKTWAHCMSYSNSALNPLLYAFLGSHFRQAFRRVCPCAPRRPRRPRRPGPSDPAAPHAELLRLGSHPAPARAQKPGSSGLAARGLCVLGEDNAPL
Sequence of Muscarinic acetylcholine receptor M1 (Homo sapiens) (P11229 whole entry, looked up): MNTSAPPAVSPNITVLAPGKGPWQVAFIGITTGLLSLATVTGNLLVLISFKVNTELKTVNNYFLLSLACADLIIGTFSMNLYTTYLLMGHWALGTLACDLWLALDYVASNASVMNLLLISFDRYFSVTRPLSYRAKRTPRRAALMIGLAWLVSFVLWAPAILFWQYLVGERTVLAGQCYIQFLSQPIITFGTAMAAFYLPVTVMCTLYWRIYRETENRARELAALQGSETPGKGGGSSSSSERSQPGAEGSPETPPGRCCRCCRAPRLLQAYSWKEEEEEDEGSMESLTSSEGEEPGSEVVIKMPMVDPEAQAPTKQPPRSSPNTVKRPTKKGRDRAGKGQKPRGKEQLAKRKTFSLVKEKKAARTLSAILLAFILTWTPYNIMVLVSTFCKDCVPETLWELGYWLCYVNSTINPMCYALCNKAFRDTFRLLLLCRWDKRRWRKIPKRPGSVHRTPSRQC
Sequence of D(2) dopamine receptor (Homo sapiens) (P14416 whole entry, looked up): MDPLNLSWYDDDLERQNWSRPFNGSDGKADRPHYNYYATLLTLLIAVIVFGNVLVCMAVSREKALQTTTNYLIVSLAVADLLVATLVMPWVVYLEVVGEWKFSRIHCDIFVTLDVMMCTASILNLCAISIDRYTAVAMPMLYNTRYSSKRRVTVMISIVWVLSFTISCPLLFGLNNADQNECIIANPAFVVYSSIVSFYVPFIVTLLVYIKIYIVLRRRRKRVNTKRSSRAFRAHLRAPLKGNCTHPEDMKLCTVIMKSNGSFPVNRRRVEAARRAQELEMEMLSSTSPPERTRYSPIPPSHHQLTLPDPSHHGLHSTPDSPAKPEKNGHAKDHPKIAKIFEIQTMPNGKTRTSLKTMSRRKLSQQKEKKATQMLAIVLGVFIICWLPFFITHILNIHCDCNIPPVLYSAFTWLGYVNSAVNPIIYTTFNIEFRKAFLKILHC
Sequence of Gonadotropin-releasing hormone receptor (Homo sapiens) (P30968 whole entry, looked up): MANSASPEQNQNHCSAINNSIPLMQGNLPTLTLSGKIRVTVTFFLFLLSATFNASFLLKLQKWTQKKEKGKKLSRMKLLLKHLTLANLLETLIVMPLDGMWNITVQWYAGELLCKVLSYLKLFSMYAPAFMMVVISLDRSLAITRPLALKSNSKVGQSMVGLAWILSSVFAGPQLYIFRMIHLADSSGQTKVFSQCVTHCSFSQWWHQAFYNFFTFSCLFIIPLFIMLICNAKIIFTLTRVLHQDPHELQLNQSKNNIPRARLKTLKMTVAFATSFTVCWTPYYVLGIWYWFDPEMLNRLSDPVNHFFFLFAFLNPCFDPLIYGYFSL

CCCC(=O)c1ccccc1
inactive: all assays above

O=c1[nH]c2ccc(Cl)cc2o1
inactive: all assays above

CCC(C)(C)C1CCCCC1OC(C)=O (stereo not given)
inactive: all assays above

CC1(C)COCN1
inactive: all assays above

CCC(C)C1N=C(C)C(C)S1 (stereo not given)
inactive: all assays above

COC(=O)c1cc(Cl)ccc1OC
inactive: all assays above

CCN(CCO)c1cccc(C)c1
inactive: all assays above
